# Screens: PubChem, National Center for Advancing Translational Sciences (NCATS)
# aSyn yeast inh = alpha-synuclein toxicity inhibition in yeast | 370,000 tested, 0.14% active | Yeast expressing alpha-synuclein, growth rescue, BacTiter-Glo, 24 h | Potency, µM (series often up to 46.1 µM), actives largely listed as activators; further: nearly all actives have a fitted effect of over 65% in size
#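 Readout is rescue of growth in alpha-synuclein-expressing yeast, so inhibitors of toxicity appear as activators. Growth after 24 hr at 30 deg C in galactose medium is quantified by luminescence.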
# FUS yeast rescue = FUS proteinopathy suppression in yeast; Potency, µM (highest dose often 76.6 µM), usual class: activators; S. cerevisiae FUS-expressing, growth rescue, OD600, 24 h; 390,000 tested, 0.24% active; further: nearly all actives have a fitted effect of over 55% in size
#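 FUS-expressing yeast, raffinose-pregrown, induced in 2% galactose minimal medium at OD 0.005; compounds in a dilution series, 24hr at 30C. Growth restoration read as absorbance at 600 nm. CP55940 positive control, DMSO negative.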
# TDP-43 yeast inh = rescues yeast growth from TDP-43 toxicity; TDP-43 expressing yeast growth rescue, BacTiter-Glo, 24 h; Potency, µM (series often up to 46.1 µM), usual class: activators; 410,000 tested, 1.8% active; AID 652104; further: nearly all actives have a fitted effect of over 50% in size
#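 Galactose-induced TDP-43 yeast, OD600=0.02, compound pinned; 24 hr, 30 deg C; BacTiter-Glo luminescence for growth. Inhibitors of TDP-43 toxicity read as activators.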
# Abeta yeast res = compounds reversing amyloid beta toxicity in yeast; yeast expressing A-beta42, growth rescue, OD600, 48 h; response scale: 0% DMSO, 100% iron-clioquinol control; Potency, µM (top dose mostly 46.1 µM), most hits filed as activators; 410,000 tested, 0.063% active; AID 1347071; further: nearly all actives have a fitted effect of over 55% in size
#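 Yeast A-beta toxicity model in growth medium with pinned compounds, 48 h at 30 C; growth read as absorbance at 600 nm. Normalized to FeCl3/clioquinol equimolar mix (positive) and DMSO (negative).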
# A number is an active result; i = inactive; ? = inconclusive; nt = no result shown; [ ] = another dose, or the depositor's remark. An excerpt weighted towards active compounds, which were near 2.1% of everything screened. The call rests on the fitted dose curve; in most records, active means well fitted curve in the direction sought with a large enough effect; inconclusive means small, poorly fitted or top-dose-only effect, or another doubt; inactive means no such curve, though single readings can be large; an effect the other way counts as inactive or inconclusive.
SMILES,aSyn yeast inh,FUS yeast rescue,TDP-43 yeast inh,Abeta yeast res
O=C(Nc1ccc2ccccc2c1)C(C1CC1)n1c(=O)c(-c2cc3ccccc3[nH]2)nc2ccccc21 (stereo not drawn),?,i,i,i
CC(=O)N1N=C(c2ccco2)CC1c1ccc(C)cc1 (stereo not drawn),i,i,i,i
CC1=C(C(=O)NCc2cccc(Br)c2)C2(CCCCC2)OC1=O,nt,i,18µM,i
CCC(=O)N1CCc2cc(S(=O)(=O)NCCC(=O)Nc3ccc(CC)cc3)ccc21,nt,i,i,i
O=C(Nc1cccc(C(=O)N2CCCCC2)c1)c1nsc2ccccc12,nt,i,35.5µM,i
C#CCN1CC(N(C)CCO)CS1(=O)=O (stereo not drawn),nt,i,nt,nt
C=CCNC(=S)N1CCN(c2ccccc2Cl)CC1,i,i,i,?
COc1ccc(C(C)(O)c2nc(/C=C/c3ccccc3)cs2)cc1 (stereo not drawn),?,i,35.5µM,?
Cc1nc2ccn(Cc3ccccc3)c(=O)c2cc1C(=O)Nc1ccc(F)cc1Cl,nt,i,i,i
O=C(COc1ccc(Cl)cc1)NCCSCc1cccc(Cl)c1,i,i,16µM,i
COc1ccc(C2C=C(c3ccccc3)Nc3ncnn32)cc1 (stereo not drawn),i,i,?,i
c1ccc2oc(-c3csc(NCC4CCCO4)n3)cc2c1 (stereo not drawn),i,i,11.2µM,i
Cc1nc(N2CCN(C(=O)COc3ccccc3)CC2)c2c(C)c(C)sc2n1,i,i,16µM,i
CCOC(=O)C1=CCN(S(=O)(=O)c2ccccc2F)C1c1ccc(C)cc1 (stereo not drawn),i,i,i,i
Cc1cc(C)c2c(c1)-c1cc(C)nn1C(c1ccc3c(c1)OCO3)N2 (stereo not drawn),i,i,17.8µM,i
N#Cc1cc(-c2ccccc2)[nH]c1-c1nccc2ccccc12,i,i,11.2µM,i
Cc1cccc(C)c1NC(=O)C(c1ccncc1)n1c(=O)c(-c2cc3ccccc3[nH]2)nc2ccccc21 (stereo not drawn),i,?,14.1µM,i
CCCCCn1c(CN2CCN(c3cccc(Cl)c3)CC2)nc2c1c(=O)n(C)c(=O)n2C,i,?,?,i
COc1ccccc1NC(=O)Nc1nc(CC(=O)N2CCN(c3ccccc3)CC2)cs1,4.47µM,?,i,i
CC1Cc2cc(S(=O)(=O)NCCc3ccc(Cl)cc3)ccc2N1C(=O)C1CCC1 (stereo not drawn),nt,i,18µM,?
CCN(CC)S(=O)(=O)c1cccc(NC(=O)c2cc3ccccc3o2)c1,i,i,?,i
Nc1cc(N2CCCCC2)c(Cl)cc1[N+](=O)[O-],i,i,13µM,i
CCC1CCCCN1CCCNC(=O)c1ccc2c(c1)N(Cc1cccc(C)c1)C(=O)c1ccccc1S2(=O)=O (stereo not drawn),nt,i,i,i
COc1ccc(NC(=O)c2ccc3ncsc3c2)cc1,i,i,7.1µM,?
CC[C@@H]1C(c2ccc(F)cc2)=NN(c2ccc(Br)cc2)[C@H]1C(=O)N1CCOC1=O,i,i,14.1µM,i
SMILES,aSyn yeast inh,FUS yeast rescue,TDP-43 yeast inh,Abeta yeast res
Cc1ccc(Nc2nc(Nc3ccc(C)c(C)c3)nc(N3CCOCC3)n2)cc1C,nt,i,i,i
S=C1SCN(Cc2ccco2)CN1Cc1ccco1,i,i,?,i
Cc1ccc(C(=O)NCCN2C(=O)C3C4C=CC(C4)C3C2=O)cc1 (stereo not drawn),nt,i,nt,nt
CCCCC(=O)NC(=S)NNC(=O)c1ccc(OC)cc1,6.31µM,i,?,?
O=C(Nc1ccc(Br)cc1)OCCCN1CCC2(CCCCC2)C1=O,nt,i,nt,nt
COc1ccc(C)cc1NC(C)C(=O)c1c[nH]c2ccccc12 (stereo not drawn),i,nt,nt,nt
Cc1ccc(S(=O)(=O)N(C)C[C@@H]2OCCCC[C@@H](C)Oc3ccc(NS(=O)(=O)c4c(C)noc4C)cc3C(=O)N([C@H](C)CO)C[C@@H]2C)cc1,i,16µM,i,i
Cc1ccc(S(=O)(=O)NC(=O)C2(C)CCN2C(=O)Cc2ccc(-c3ccccc3)cc2)cc1 (stereo not drawn),i,28µM,i,i
O=C(CCNS(=O)(=O)c1ccccc1)OCc1ccc([N+](=O)[O-])cc1,i,i,i,i
CCOc1ccccc1C(=O)N1CCC(n2nnc3cc(C(F)(F)F)ccc32)CC1,i,i,?,i
CC(C)OC(=O)C(C(=O)C(F)(F)F)c1cc(NS(=O)(=O)c2ccc3ccccc3c2)c2ccccc2c1O (stereo not drawn),i,10µM,i,i
Cc1ccc(C(=O)NCc2ccc3c(c2)OCO3)cc1C,i,i,?,i
Cc1ccccc1S(=O)(=O)Cc1ccc(C(=O)NCc2ccccc2Cl)o1,nt,i,i,i
CCN(Cc1ccccc1)C(=O)Cn1c(=O)cc(C)c2c(C)nn(-c3cccc(F)c3)c21,nt,i,i,i
CC(c1cc(F)ccc1O)c1c[nH]c2ccccc12 (stereo not drawn),nt,i,nt,nt
CN1c2ccccc2SC2C(c3ccccc3)=NOC21 (stereo not drawn),i,i,17.8µM,i
Cc1cc(C)c(S(=O)(=O)NCCn2c(C)cc3ccccc32)c(C)c1,?,?,35µM,7.9µM
CCOc1ccc(C2C=C(c3ccc(C)cc3)Nc3nnnn32)cc1 (stereo not drawn),i,?,22µM,i
Cc1ccc(C(=O)Oc2oc(-c3ccco3)nc2C=Nc2ccc(Cl)cc2)cc1,i,nt,6.31µM,i
CCOC(=O)c1c(C)[nH]c(C)c1S(=O)(=O)N1CCC(C(=O)N2CCN(c3cccc(C)c3)C(C)C2)CC1 (stereo not drawn),nt,i,i,i
COC(=O)C1=C(C(=O)OC)SC(=C2C(=S)C(C)(C)N(C(=O)C(C)C)c3ccccc32)S1,?,i,3.16µM,i
O=C1OCC2=C1C(c1cccc(Cl)c1)CC(=O)N2c1ccc(C(F)(F)F)cc1 (stereo not drawn),i,i,i,i
O=C(NCc1ccc(F)c(F)c1)c1cccc2c(-c3cccnc3)coc12,i,i,13µM,i
COc1ccc(CNC(=O)c2cc(Nc3ccccc3C)nc3ccccc23)cc1,nt,i,i,i
COc1ccc(S(=O)(=O)Cc2ccc(C(=O)N3CCN(c4cccc(C)c4C)CC3)o2)cc1,i,i,25.1µM,i
SMILES,aSyn yeast inh,FUS yeast rescue,TDP-43 yeast inh,Abeta yeast res
CC(C(=O)NCc1cccc(Br)c1)n1ncn2cccc2c1=O (stereo not drawn),nt,i,i,i
Cc1ccc(Cl)cc1N1CCN(C(=O)c2cnn(C)c2C2CCN(C(=O)OC(C)(C)C)CC2)CC1,nt,?,22µM,i
CCOc1nc(Nc2ccc(OC)cc2)nc(OCC)n1,i,i,i,i
Cc1ccc(S(=O)(=O)c2cn(C)c3cc(N4CCOCC4)c(F)cc3c2=O)c(C)c1,nt,i,i,i
OC1C(Br)=Cc2ccccc21 (stereo not drawn),i,nt,nt,nt
COc1cc(O)c([C@@H](CC(=O)N2CC(C)CC(C)C2)c2ccc3c(c2)OCO3)c(OC)c1 (stereo partly drawn),nt,25µM,nt,nt
O=C(Nc1nc(-c2ccc(Cl)cc2)cs1)C1=COCCO1,i,i,?,i
Nc1nc2c(s1)CCc1c-2cnn1-c1ccccc1,11µM,i,i,i
Cc1cc(S(=O)(=O)Nc2cccnc2)c(C)s1,i,i,i,i
COC(=O)c1cc(S(=O)(=O)N2CCN(C(C)=O)CC2)cn1C,nt,i,nt,nt
Cc1ccc(S(=O)(=O)N2[C@@H](c3ccc(F)cc3)C(C(=O)O)=CC[C@H]2c2cccc(C)c2)cc1,i,i,32µM,i
COc1ccc2nc(N3CCC(C)CC3)c(C#N)cc2c1,i,i,35µM,i
